Assay results from PubChem BioAssay AID556 (SRMLSC, 2006).
The campaign covered roughly 65,000 compounds. About 320 (0.49%) were called active. This is one part of a sample in which actives are shown more often than they occur.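 The calls were made as follows: active = the 320 compounds with the highest percent inhibition in the single-dose primary screen, excluding strongly autofluorescent ones (cut at about 32% in these data); inactive = the rest, inconclusive results apart.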

Test system: diphosphomevalonate decarboxylase (Streptococcus pneumoniae D39)
Assay: diphosphomevalonate decarboxylase activity blockers – biochemical, PK/LDH-coupled NADH fluorescence, primary screen (AID 556);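 as to inhibition: kinetic rate of NADH fluorescence loss reporting ADP formed by the decarboxylase; 0% = full reaction rate with carrier and 100% = no-substrate background rate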
Conditions: purified DPM-DC, at 10 µM
[1] = stronger effect = higher value unless noted
[2] = measured here: pilot screen trials, stronger effect = higher value

CCOC(=O)N1CCC(O)(c2cc(C)c(C)cc2C)CC1
inhibition [1]: 0.5% [measured here: pilot screen trials, stronger effect = higher value] | outcome [1]: inactive

O=C(C1=C(O)C(=O)N(c2ncccn2)C1c1cccs1)c1ccco1 (stereo not drawn)
inhibition [1]: 1% (inactive)

Cc1[nH]c2ccc(S(N)(=O)=O)cc2c1C
inhibition [1]: inactive

CCN(CC)c1ccc(C(=O)OCC(=O)c2ccco2)cc1
inhibition [1]: inactive

Cc1ccc(S(=O)(=O)N2CC(=O)Nc3ccccc32)cc1C
inhibition [1]: inactive

Cc1nc(NC(=O)C23CCC(C)(C(=O)O2)C3(C)C)sc1C (stereo not drawn)
inhibition (stronger effect = higher value): 6% (inactive) | inhibition [2]: 2%

Cc1noc(C)c1C(=O)OCC(=O)/C=C1\N(C)c2ccccc2C1(C)C
inhibition [1]: inactive

CCOC(=O)CN1CC23C=CC(O2)C(C(=O)Nc2ccc(F)cc2)C3C1=O (stereo not drawn)
inhibition [1]: inactive

CCOCCOC(=O)C1=C(C)N(C)C(=O)NC1c1ccccc1F (stereo not drawn)
inhibition [1]: inactive

Cc1c(C(=O)N2CC(C)OC(C)C2)sc2nc(-c3ccccc3)cn12 (stereo not drawn)
inhibition [1]: inactive

Cc1c(C(=O)NCC2CCCO2)sc2nc(-c3ccccc3)cn12 (stereo not drawn)
inhibition [1]: 35% (active)

Cc1c(C(=O)NCCN2CCOCC2)sc2nc(-c3ccc(F)cc3)cn12
inhibition [1]: 9% (inactive)

C=CCn1c(C2CC(=O)N(c3ccc(C)cc3)C2)nc2ccccc21 (stereo not drawn)
inhibition [1]: inactive

O=C(CSc1nc2cc3c(cc2c(=O)n1CCC1=CCCCC1)OCO3)NCc1ccco1
inhibition [1]: inactive

CCNS(=O)(=O)c1ccc(NC(=O)Nc2cccc(C(F)(F)F)c2)cc1
inhibition [1]: inactive

CCCCOc1ccc(C(C)(O)CCN2CCOCC2)cc1 (stereo not drawn)
inhibition [1]: inactive

CC1(C)Oc2ccc(C(=O)N3CCOCC3)cc2N(CC(=O)Nc2ccccc2)C1=O
inhibition [1]: inactive

CCCCNc1nc2ccccc2nc1NS(=O)(=O)c1cccs1
inhibition [1]: 2% (inactive)

Cc1ccc(CN2C(=O)CCC2C(=O)NCCCN2CCCCC2C)cc1 (stereo not drawn)
inhibition [1]: inactive

Cn1c(SCc2nc3ccccc3s2)nnc1-c1ccc2c(c1)OCO2
inhibition [1]: inactive

Cc1cccc(N2CCN(C(=O)C3CCN(S(=O)(=O)c4cnc[nH]4)CC3)CC2)c1C
inhibition [1]: inactive

CCCCCCOC(=O)NCC(O)c1ccccc1 (stereo not drawn)
inhibition [1]: inactive

Cc1nc(NCc2ccccc2)c(C(N)=O)c2c1COC(C)(C)C2
inhibition [1]: 24% (inactive)

Cc1nc(NCCN)c(C#N)c2c1COC(C)(C)C2
inhibition [1]: 32% (active)

Cc1ccc(S(=O)(=O)NCCN2CCOCC2)cc1C
inhibition (stronger effect = higher value): 80% (active) | inhibition [2]: 0%

Cn1c(=O)c(=O)n(C)c2cc(S(=O)(=O)NCCc3ccccc3)ccc21
inhibition [1]: inactive

Cc1cc(C)c(S(=O)(=O)NCCCN2CCOCC2)cc1Br
inhibition [1]: inactive

COCCNC(=O)CN1C(=O)CSc2ncccc21
inhibition [1]: 0% [measured here: pilot screen trials, stronger effect = higher value] | outcome [1]: inactive

c1ccc(CCc2nc(-c3ccncc3)no2)cc1
inhibition [1]: inactive

Cc1ccccc1CN1CCN(CC(=O)NCc2ccccn2)C1=O
inhibition [1]: inactive

COc1ccc2c(c1)C(C)=CC(C)(C)N2C(=O)CNCc1ccc2c(c1)OCO2
inhibition [1]: 7% (inactive)

CC(C)c1nc2oc3c(N4CCN(C)CC4)ncnc3c2c2c1CCC2
inhibition [1]: inactive

Cc1cccc(C)c1NC(=O)CCCSc1nnc(-c2ccco2)n1-c1ccccc1
inhibition [1]: inactive

NC(=O)c1ccsc1NC(=O)c1ccco1
inhibition [1]: 9% (inactive)

Cc1cc(C)c(C#N)c(SCS(=O)c2ccc(C(C)(C)C)cc2)n1 (stereo not drawn)
inhibition [1]: inactive

O=C(CCS(=O)(=O)c1cccc2nonc12)NCCc1ccccc1Cl
inhibition [1]: inactive

COCCCN1C(=O)c2ccc(C(=O)Nc3ccc(OC)cc3OC)cc2C1=O
inhibition [1]: inactive

CCCN1C(=O)C(NC(C)=O)c2cc(OC)ccc21 (stereo not drawn)
inhibition [1]: 40% (active)

CCC1=C(C(=O)OC)C(c2cc(OC)ccc2OC)C(C#N)=C(N)O1 (stereo not drawn)
inhibition [1]: 0% [measured here: pilot screen trials, stronger effect = higher value] | outcome [1]: inactive

CCC(=O)c1ccc(OCC(O)CN2C(=O)NC(C)(C)C2=O)cc1 (stereo not drawn)
inhibition [1]: inactive

CC1(C)CC(=O)C=C(NCc2ccncc2)C1
inhibition [1]: 2.5% [measured here: pilot screen trials, stronger effect = higher value] | outcome [1]: inactive

Cn1c(=NC(=O)c2ccco2)sc2cccc(F)c21
inhibition [1]: 37% (active)

Cn1c(=NC(=O)C2CC2)sc2cc(F)cc(F)c21
inhibition [1]: inactive

CCCC(=O)N=c1sc2cccc(F)c2n1C
inhibition [1]: inactive

c1ccc(-n2ncc3c2ncn2c(C4CCCCC4)nnc32)cc1
inhibition [1]: inactive

CC(=O)Nn1cc2c(=O)n(C)c(=O)n(C)c2c1
inhibition [1]: inactive

COc1cc(C(=O)N(Cc2ccc(N(C)C)cc2)C2CCS(=O)(=O)C2)cc(OC)c1OC (stereo not drawn)
inhibition [1]: inactive

COc1ccc(OCC(=O)N2CCOCC2)cc1
inhibition [1]: inactive

CCCCOC(=O)Nc1nccs1
inhibition (stronger effect = higher value): 1% (inactive) | inhibition [2]: 4.5%

CN(C)CCNC(CC(=O)Nc1ccc(Cl)c(Cl)c1)C(=O)O (stereo not drawn)
inhibition [1]: inactive

COc1cc(Cl)cc(C2NC(=O)NC(C)=C2C(=O)NCc2ccccc2)c1O (stereo not drawn)
inhibition [1]: 12% (inactive)

CCOc1ccc(C2C(C(=O)NC)=C(C)Nc3nc4ccccc4n32)cc1OC (stereo not drawn)
inhibition [1]: inactive

Cc1onc(-c2ccccc2)c1C(=O)Nc1ccccc1C#N
inhibition [1]: 5% (inactive)

CC(=O)N1CCc2cc(S(=O)(=O)Nc3ccccc3N3CCN(C)CC3)ccc21
inhibition [1]: 1% (inactive)

CC(c1cccnc1)N(CCN(C)C)C(=O)Nc1ccc(Cl)c(Cl)c1 (stereo not drawn)
inhibition [1]: inactive

COc1ccc(C(CNC(=O)c2cccnc2SC)N2CCOCC2)cc1 (stereo not drawn)
inhibition [1]: inactive

COc1cc(C2C(C(=O)Nc3ccccc3OC)=C(C)Nc3ncnn32)ccc1O (stereo not drawn)
inhibition [1]: inactive

Cc1cc(NC(=O)CSc2nnc(-c3ccc(Cl)s3)o2)no1
inhibition [1]: inactive

COc1ccc(OCCCC(=O)Nc2nnc(C3CCCO3)s2)cc1 (stereo not drawn)
inhibition [1]: inactive

O=C(Nc1ccccc1N1CCN(C(=O)c2ccccc2)CC1)c1ccc2c(c1)OCO2
inhibition [1]: inactive

Cc1ccc(C)c(S(=O)(=O)N2CC(=O)Nc3ccccc32)c1
inhibition [1]: inactive

COc1ccc(S(=O)(=O)N2CCOCC2)cc1C(=O)Nc1nc2ccccc2s1
inhibition [1]: 6% (inactive)

N#Cc1cccc(NC(=O)CCC2CCCC2)c1
inhibition [1]: inactive

CCCCn1nc(C(=O)N2CCc3ccccc32)c2ccccc2c1=O
inhibition (stronger effect = higher value): 4% (inactive) | inhibition [2]: 2%

Cc1cc(C)nc(SCc2nnc(SCC(=O)OC3CCCCC3)o2)n1
inhibition [1]: inactive
